Experimental data from article PMC5540273 (PLoS ONE, 2017).

tested on: CSK; details: concentration: 1 μM, replicates: in singlicate; n = 1
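Note: KINOMEscan kinase panel screen.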

`CN1CCN(CCCNc2nccc(-c3c(-c4ccc(F)cc4)nn4cc(C(F)(F)F)ccc34)n2)CC1` [GW621581] was tested. Which “%Inh” value did it give?
The value was 0%.

`C[C@@H]1CC[C@@H](C(=O)Nc2ccccc2)CN1c1cc(-c2ccc3c(N)n[nH]c3c2)nc(N)n1` [GSK2286062] was tested. Which “%Inh” value did it give?
Its value is 0%.

Which “%Inh” value does the source give for `Cl.Cl.NCC(NCc1ccc(-c2ccnc3[nH]ccc23)s1)c1ccccc1` (stereo not shown) [GSK1321565] here?
Its value is 0%.

How did the “%Inh” value turn out when `Nc1n[nH]c2cnc(-c3ccccc3)cc12` [SB-642124] was run?
The value was 0%.

How did the “%Inh” value turn out when `COc1cccc(NC(=O)NC2CCN(c3ccnc(Nc4cc(OC)c(OC)c(OC)c4)n3)C2)c1` (stereo not shown) [GSK1379763] was run?
Its value is 15%.

With `COc1cccc(C(=O)Nc2cccc(Oc3ccc4nc(NC(=O)C5CC5)cn4n3)c2)c1` as the compound, how does the “%Inh” value read?
Its value is 17%.

`c1ccc(-c2n[nH]cc2Nc2ccnc3ccccc23)nc1` [GW694077] was tested. Which “%Inh” value did it give?
Its value is 0%.

`O=C(Nc1cccc(-c2nn3ccccc3c2-c2ccnc(Nc3cccc(C(F)(F)F)c3)n2)c1)c1c(F)cccc1F` [GSK292658] was tested. Which “%Inh” value did it give?
The value was 31%.

`CSc1cccc2c(-c3ccncn3)c(-c3ccc(F)cc3)nn12` [GW514786] was tested. Which “%Inh” value did it give?
Its value is 0%.

`COc1ccc(CNC(=O)NC2CCN(c3ccnc(Nc4ccc(F)cc4)n3)CC2)cc1` [GSK1379788] was tested. Which “%Inh” value did it give?
The value was 0%.

With `COCCOCCOc1cc2ncc3c4ccc(C#N)cc4[nH]c3c2cc1OC` as the compound, how does the “%Inh” value read?
Its value is 10%.

`FC(F)(F)c1ccc(/C=C/c2cncnc2Nc2ccc3[nH]c(Cc4ccccc4)nc3c2)cc1` [GW709199] was tested. Which “%Inh” value did it give?
Its value is 0%.

`COc1cc(Nc2nccc(N3CCC(NC(=O)Nc4cccc(C(C)=O)c4)C3)n2)cc(OC)c1OC` (stereo not shown) [GSK1379753] was tested. Which “%Inh” value did it give?
The value was 0%.

Which “%Inh” value does the source give for `O=C(O)C(F)(F)F.O=C(O)C(F)(F)F.O=c1[nH]ccc2nc(N[C@@H]3CCCNC3)nc(Nc3ccc(S(=O)(=O)N4CCOCC4)cc3)c12` [GSK2177277] here?
Its value is 51%.

Which “%Inh” value does the source give for `Cc1ccc(C(=O)N2CC[C@@H](O)C2)cc1-n1c(C)cc(OCc2ccc(F)cc2F)c(Br)c1=O` here?
Its value is 0%.

How did the “%Inh” value turn out when `Cl.c1ccc(-c2ccc3c(Nc4ccc5[nH]ccc5c4)ccnc3c2)nc1` [GW440138] was run?
The value was 0%.

For `CCCCc1nn2ncccc2c1-c1ccnc(Nc2ccc(N3CCN(C)CC3)cc2)n1` [GW684941], which “%Inh” value is on record?
The value was 7%.

Which “%Inh” value does the source give for `COc1ccc(Nc2nccc(NCCNC(=O)c3cc4ccccc4s3)n2)cc1` [GSK1379896] here?
The value was 0%.

Which “%Inh” value does the source give for `COc1ccc(Nc2nccc(N3CCC(NC(=O)Nc4cccc(OC)c4)C3)n2)cc1` (stereo not shown) [GSK1379742] here?
Its value is 0%.

How did the “%Inh” value turn out when `O=C(Nc1ccccc1F)NC1CCN(c2ccnc(Nc3ccc(F)cc3)n2)CC1` [GSK1379800] was run?
Its value is 0%.

Which “%Inh” value does the source give for `Cn1cc(-c2ccc3c(c2)CCN3C(=O)Cc2cccc(F)c2)c2c(N)ncnc21` [GSK2603358] here?
The value was 14%.

With `CCc1ccc(-c2ccc3c(c2)-c2c(cnn2C)S(=O)(=O)N3C)cc1` as the compound, how does the “%Inh” value read?
Its value is 0%.

For `COc1cc(Nc2nccc(-c3c(-c4cccc(NC(=O)c5c(F)cccc5F)c4)nn4ccccc34)n2)cc(OC)c1OC` [GSK323521], which “%Inh” value is on record?
The value was 1%.

With `O=C(Nc1cccc(Oc2ccc3nc(NC(=O)C4CC4)cn3n2)c1)c1ccccc1C(F)(F)F` as the compound, how does the “%Inh” value read?
Its value is 11%.

For `O=c1[nH]cc(-c2ccc(N3CCOCC3)cc2)c2sc(-c3cn[nH]c3)cc12` [GSK2276055], which “%Inh” value is on record?
The value was 7%.

Which “%Inh” value does the source give for `Cc1cccc(Nc2nc(N[C@H]3CCNC3)ncc2C(N)=O)c1.Cl` [GSK2197149] here?
Its value is 0%.

Which “%Inh” value does the source give for `Nc1ncc(-c2cccnc2)c2scc(-c3ccc4c(c3)CCN4C(=O)Cc3ccccc3)c12` [GSK683281] here?
Its value is 23%.

`Cl.Cl.NCC(C(=O)Nc1cc(Br)c(-c2ccnc3[nH]ccc23)s1)c1ccccc1` (stereo not shown) [GSK1269851] was tested. Which “%Inh” value did it give?
Its value is 0%.

For `Fc1ccc(-c2ncn(C3CCNCC3)c2-c2ccnc(Oc3ccc(-c4ccccc4)cc3)n2)cc1` [SB-245391], which “%Inh” value is on record?
Its value is 14%.

With `Cl.c1ccc(-c2ccc3c(Nc4ccc5[nH]ncc5c4)ccnc3c2)nc1` [GW440137] as the compound, how does the “%Inh” value read?
Its value is 0%.

For `Cl.NC(=O)c1cccc(Nc2nccc(Nc3ccc(Oc4c(Cl)cccc4Cl)c(Cl)c3)n2)c1` [GW659009], which “%Inh” value is on record?
Its value is 0%.

With `O=C(Nc1cccc(-c2nn3ncccc3c2-c2ccnc(Nc3ccccc3)n2)c1)c1c(F)cccc1F` [GSK198271] as the compound, how does the “%Inh” value read?
Its value is 97.5%.

Which “%Inh” value does the source give for `COC(=O)Nc1nc2ccc(Oc3ccc(NC(=O)Nc4cc(C(F)(F)F)ccc4F)cc3)cc2n1C.Cl` [GW692089] here?
The value was 0%.

How did the “%Inh” value turn out when `Oc1cc(Nc2ccnc3cc(I)ccc23)ccc1F` [GW552771] was run?
The value was 0%.

Which “%Inh” value does the source give for `CC(C)c1nc(-c2cccc(NS(=O)(=O)c3c(F)cccc3F)c2F)c(-c2ccnc(Nc3ccc(N4CCOCC4)nc3)n2)s1` [GSK2008607] here?
Its value is 98%.

How did the “%Inh” value turn out when `CCn1c(-c2nonc2N)nc2c(C#CC(C)(C)O)nc(OC[C@H](N)c3ccccc3)cc21` [GSK943949] was run?
Its value is 0%.

`CC(C)(C)c1ccc2nccc(Nc3cccc(O)c3)c2c1` [GW856795] was tested. Which “%Inh” value did it give?
The value was 0%.
